Results taken from PubChem BioAssay (EPA / NIEHS).
“And” between values parts separate entries of the source, which are not always exact repeats. Equal entries are not always repeated. Some compounds were tested as several samples or in several runs, with calls that do not always agree. The source made the active and inactive calls. Rule for the calls: active = hit-call score of the fitted dose curve at least 0.9, where 1 is the maximum; inactive = score below 0.9.

Experiments:
[1] = APR_HepG2_CellLoss_72hr: Apredica 72-hour HepG2 Assay for Cell Loss (AID 2282915); settings: high-content imaging
Method in brief: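 HepG2 cells were exposed for 72 hr to compounds at 0.39–200 uM (ten concentrations, duplicate) in 0.5% v/v final DMSO. Nuclei were stained with Hoechst 33342 after 3.7% formaldehyde fixation, imaged at 20x, and counted; fits bidirectional versus DMSO.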

[2] = APR_HepG2_P-H2AX_72hr: Apredica 72-hour HepG2 Assay for H2AX Phosphorylation (AID 2282916); settings: imaging, actives raise or lower the signal;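 note: phospho-histone H2A.x immunostain intensity per cell marking DNA damage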
Method in brief: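 Phospho-H2A.x imaging endpoint in HepG2 after 72 hr compound exposure (0.39–200 uM, duplicate wells). Activity derived by bidirectional curve fitting with DMSO as baseline.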

[3] = APR_HepG2_MitoMembPot_72hr: Apredica 72-hour HepG2 Assay for Mitochondrial Membrane Potential (AID 2282917); settings: imaging, actives raise or lower the signal
Method in brief: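 HepG2 cells exposed 72 h to compounds at 0.39–200 uM (0.5% v/v DMSO, duplicates); MitoTracker Red CMXRos 250 nM loaded 30 min before 3.7% formaldehyde fixation, imaged by HCS fluorescence. Bidirectional fit versus DMSO.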

[4] = APR_HepG2_MitoticArrest_72hr: Apredica 72-hour HepG2 Assay for Mitotic Arrest (AID 2282918); settings: high-content imaging, actives raise or lower the signal
Method in brief: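 HepG2, 72 hr exposure, 0.39–200 uM in duplicate, 0.5% v/v DMSO final. Formaldehyde-fixed, Triton-permeabilized, anti-phospho-histone H3/FITC plus Hoechst. ArrayScan imaging at 20x; curves fit bidirectionally against DMSO baseline.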

[5] = APR_HepG2_MicrotubuleCSK_72hr: Apredica 72-hour HepG2 Assay for Microtubule CSK Stabilty (AID 2282919); settings: HepG2 microtubule cytoskeleton, high-content imaging, actives raise or lower the signal
Method in brief: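 Ten-point dosing (0.39–200 uM, 0.5% DMSO) of HepG2 for 72 hr, with taxol as the cytoskeletal positive control. The cells were formaldehyde-fixed and then stained with alpha-tubulin/Cy5 and Hoechst. Imaging at 20x used a −2 um Z offset for tubulin.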

[6] = APR_HepG2_P-H2AX_24hr: Apredica 24-hour HepG2 Assay for H2AX Phosphorylation (AID 2282920); settings: high-content imaging, actives raise or lower the signal
Method in brief: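 HCS fluorescence imaging of phospho-H2A.x immunostain (with Hoechst 33342 nuclear counterstain) in HepG2 after 24 hr compound exposure; 10 concentrations, 0.39–200 uM, duplicate wells, 0.5% v/v DMSO. Gain or loss of signal fitted relative to DMSO baseline.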

[7] = APR_HepG2_StressKinase_72hr: Apredica 72-hour HepG2 Assay for Stress Kinase (AID 2282921); settings: HepG2 stress kinase (phospho-c-Jun) imaging, actives raise or lower the signal
Method in brief: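 Stress kinase signal reflects nuclear phospho-c-Jun staining in fixed, permeabilized cells exposed 72 h to compound at 0.39–200 uM; DMSO-normalized, fitted for increases or decreases.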

[8] = APR_HepG2_StressKinase_24hr: Apredica 24-hour HepG2 Assay for Stress Kinase (AID 2282922); settings: HepG2 stress kinase (phospho-c-Jun) imaging, actives raise or lower the signal
Method in brief: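 After 24 hr compound treatment (up to 200 uM, final DMSO 0.5% v/v), HepG2 cells are fixed and multiplex-labeled; phospho-c-Jun intensity is captured by high-content fluorescence imaging and analyzed relative to DMSO.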

[9] = APR_HepG2_p53Act_72hr: Apredica 72-hour HepG2 Assay for p53 Activation (AID 2282923); settings: high-content imaging, actives raise or lower the signal;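 note: average cellular p53 protein immunofluorescence intensity in HepG2 cells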
Method in brief: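 Fixed-cell p53 staining (sheep primary, Cy5 secondary) measured by fluorescence imaging following 72 hr treatment at 0.39–200 uM in 0.5% DMSO; DMSO served as negative control and baseline.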

[10] = APR_HepG2_MitoMass_72hr: Apredica 72-hour HepG2 Assay for Mitochondrial Mass (AID 2282924); settings: high-content imaging, actives raise or lower the signal;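 note: MitoTracker Red CMXRos stain intensity per cell imaged as mitochondrial mass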
Method in brief: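 Steps: treat HepG2 72 hr (0.39–200 uM, duplicate wells); load MitoTracker Red CMXRos, 250 nM, 30 min; fix with 3.7% formaldehyde, permeabilise with 0.5% Triton X-100; capture images, nuclei via Hoechst 33342; fit bidirectionally against DMSO.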

[11] = APR_HepG2_NuclearSize_72hr: Apredica 72-hour HepG2 Assay for Nuclear Size (AID 2282925); settings: high-content imaging, actives raise or lower the signal
Method in brief: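 Compounds (0.39–200 uM, final DMSO 0.5%) were applied to HepG2 for 72 hr. Cells were then formaldehyde-fixed, permeabilized and labelled with Hoechst 33342. Nuclear diameter was quantified from six images per well.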

[12] = ATG_CRE_CIS: Attagene CIS-FACTORIAL HepG2 Assay for human cAMP Responsive Element (CRE) binding protein 3 (AID 2282926); settings: HepG2 CRE cis-reporter, Attagene multiplexed mRNA; actives raise or lower the signal
Method in brief: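 Readout: fluorescently labelled reporter transcripts resolved by capillary electrophoresis after RT-PCR, taken 24 h post-dosing in transfected HepG2. Endogenous transcription factor activity drives each cis-element reporter; gain or loss of signal fitted relative to DMSO control.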

[13] = target: CCAAT/enhancer-binding protein beta (Homo sapiens) (UniProt P17676); assay: ATG_C_EBP_CIS: Attagene CIS-FACTORIAL HepG2 Assay for human CCAAT/Enhancer Binding Protein (C/EBP) beta (AID 2282927); settings: HepG2 Attagene cis-factorial transcription factor reporter; actives raise or lower the signal
Method in brief: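 Following a 24 h incubation with test chemical, transfected HepG2 cells yielded RNA whose reporter transcripts were quantified by RT-PCR and fluorescent capillary electrophoresis, with DMSO serving as baseline for bidirectional fitting.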

[14] = ATG_CMV_CIS: Attagene CIS-FACTORIAL HepG2 Assay for human CMV (Internal Marker) (AID 2282928); settings: HepG2 CMV promoter reporter, transcription factor profiling; actives raise or lower the signal;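 note: endpoint acts as a background internal control marker rather than a target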
Method in brief: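 Reporter transcripts from transfected HepG2 cells are isolated after 24 h of chemical dosing, reverse-transcribed and amplified. Fragments labeled with 6-FAM are cut with HpaI and quantified by capillary electrophoresis; DMSO defines baseline.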

[15] = ATG_DR4_LXR_CIS: Attagene CIS-FACTORIAL HepG2 Assay for human Liver X Receptor (LXR), DR4 submotif (AID 2282929); settings: HepG2 Attagene DR4 cis-reporter, mRNA transcription; actives raise or lower the signal
Method in brief: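 Endogenous factor activity at a DR4 cis-element is read as reporter mRNA in transiently transfected HepG2 cells. Exposure lasts 24 h; transcripts are amplified, fluorescently labelled and sized by capillary electrophoresis, with DMSO as baseline.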

[16] = target: Aryl hydrocarbon receptor (Homo sapiens) (UniProt P35869); assay: ATG_Ahr_CIS: Attagene CIS-FACTORIAL HepG2 Assay for human Aryl Hydrocarbon Receptor (Ahr) (AID 2282930); settings: HepG2 AhR cis-factorial reporter transcription; actives raise or lower the signal
Method in brief: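 Values derive from bidirectional fitting against DMSO negative control. Underlying signal: cis-element reporter mRNA in transiently transfected HepG2, harvested 24 h post-dose and measured by RT-PCR plus capillary electrophoresis.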

[17] = ATG_AP_1_CIS: Attagene CIS-FACTORIAL HepG2 Assay for human Activator Protein 1 (AP-1) (AID 2282931); settings: HepG2 Attagene cis-factorial AP-1 reporter mRNA; actives raise or lower the signal
Method in brief: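 Fluorescence of labelled PCR fragments separated by capillary electrophoresis gives reporter mRNA levels. HepG2 with transfected cis-regulated reporter units, 24 h exposure; DMSO serves as baseline for bidirectional curve fits.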

[18] = ATG_AP_2_CIS: Attagene CIS-FACTORIAL HepG2 Assay for human Activator Protein 2 (AP-2) (AID 2282932); settings: HepG2 AP-2 cis-reporter, Attagene transcription factor profiling; actives raise or lower the signal
Method in brief: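 Assay in transfected HepG2 with promoter-regulated reporters, 24 h incubation after dosing. Signal is reporter mRNA fluorescence (RT-PCR, capillary electrophoresis), analysed for both increases and decreases relative to DMSO controls.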

[19] = ATG_BRE_CIS: Attagene CIS-FACTORIAL HepG2 Assay for human Bone Morphogenetic Protein (BMP) Response Element (BRE) (AID 2282933); settings: HepG2 BMP response element reporter, Attagene transcription factor profiling; actives raise or lower the signal
Method in brief: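 A HepG2 multiplex reporter system measured inducible reporter mRNA 24 h post-dosing. Detection: RT-PCR, 6-FAM primer extension, HpaI digestion, capillary electrophoresis. Activity fitted bidirectionally relative to DMSO.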

[20] = target: Retinoic acid receptor alpha (Homo sapiens) (UniProt P10276); assay: ATG_DR5_RAR_CIS: Attagene CIS-FACTORIAL HepG2 Assay for human Retinoic Acid Receptor Alpha (RARE), DR5 submotif (AID 2282934); settings: HepG2 Attagene cis-factorial RARE DR5 reporter, mRNA; actives raise or lower the signal
Method in brief: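 Endpoint fitted in both directions relative to DMSO as negative control. It reflects DR5 cis-element reporter mRNA induction in transiently transfected HepG2 cells, measured 24 h after dosing through RT-PCR and fluorescent capillary electrophoresis.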

Chain of Aryl hydrocarbon receptor (Homo sapiens) (P35869 whole entry, looked up): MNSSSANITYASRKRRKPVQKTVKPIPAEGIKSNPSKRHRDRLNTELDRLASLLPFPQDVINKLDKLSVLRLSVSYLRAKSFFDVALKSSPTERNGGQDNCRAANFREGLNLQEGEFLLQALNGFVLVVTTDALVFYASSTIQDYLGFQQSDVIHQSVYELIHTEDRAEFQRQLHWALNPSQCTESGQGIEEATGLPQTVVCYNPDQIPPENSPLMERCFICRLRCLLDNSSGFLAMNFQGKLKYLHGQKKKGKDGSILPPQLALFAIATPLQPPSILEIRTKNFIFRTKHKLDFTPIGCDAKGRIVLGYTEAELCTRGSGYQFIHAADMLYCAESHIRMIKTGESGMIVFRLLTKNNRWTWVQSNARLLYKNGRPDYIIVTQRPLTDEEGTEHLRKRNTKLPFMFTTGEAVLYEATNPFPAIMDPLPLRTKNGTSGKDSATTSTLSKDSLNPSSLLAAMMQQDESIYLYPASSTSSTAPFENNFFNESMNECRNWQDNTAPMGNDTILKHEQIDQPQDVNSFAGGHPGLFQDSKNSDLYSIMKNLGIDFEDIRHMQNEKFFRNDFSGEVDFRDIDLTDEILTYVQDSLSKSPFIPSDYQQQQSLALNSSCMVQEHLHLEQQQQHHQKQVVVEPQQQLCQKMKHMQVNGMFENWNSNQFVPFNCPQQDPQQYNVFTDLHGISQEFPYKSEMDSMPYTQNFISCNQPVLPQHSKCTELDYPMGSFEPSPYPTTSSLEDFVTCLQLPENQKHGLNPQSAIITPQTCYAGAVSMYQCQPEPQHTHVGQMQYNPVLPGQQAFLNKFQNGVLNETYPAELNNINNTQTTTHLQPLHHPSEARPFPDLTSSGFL
Chain of CCAAT/enhancer-binding protein beta (Homo sapiens) (P17676 whole entry, looked up): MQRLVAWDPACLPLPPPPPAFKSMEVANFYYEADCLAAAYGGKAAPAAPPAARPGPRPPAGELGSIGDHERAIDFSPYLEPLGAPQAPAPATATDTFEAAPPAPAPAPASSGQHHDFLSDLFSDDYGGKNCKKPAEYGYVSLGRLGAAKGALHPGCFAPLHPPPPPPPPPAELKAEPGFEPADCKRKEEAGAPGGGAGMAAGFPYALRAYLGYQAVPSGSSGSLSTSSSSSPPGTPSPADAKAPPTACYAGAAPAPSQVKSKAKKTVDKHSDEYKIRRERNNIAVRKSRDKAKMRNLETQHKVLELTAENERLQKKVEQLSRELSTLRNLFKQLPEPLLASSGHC
Chain of Retinoic acid receptor alpha (Homo sapiens) (P10276 whole entry, looked up): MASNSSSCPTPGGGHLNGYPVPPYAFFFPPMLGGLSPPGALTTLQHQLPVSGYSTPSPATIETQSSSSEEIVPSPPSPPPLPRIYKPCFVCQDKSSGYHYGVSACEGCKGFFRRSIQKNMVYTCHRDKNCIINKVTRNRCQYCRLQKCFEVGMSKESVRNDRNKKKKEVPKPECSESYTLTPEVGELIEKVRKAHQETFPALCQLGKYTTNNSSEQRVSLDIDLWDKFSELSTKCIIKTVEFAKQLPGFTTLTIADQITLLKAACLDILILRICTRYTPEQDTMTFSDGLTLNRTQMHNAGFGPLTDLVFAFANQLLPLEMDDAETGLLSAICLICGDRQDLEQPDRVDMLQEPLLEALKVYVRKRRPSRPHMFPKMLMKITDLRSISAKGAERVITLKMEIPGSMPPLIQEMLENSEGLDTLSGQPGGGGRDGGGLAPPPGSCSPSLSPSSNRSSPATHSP

CCNc1nc(Cl)nc(NCC)n1
outcome [1]: inactive
outcome [2]: inactive
outcome [3]: inactive
outcome [4]: inactive
outcome [5]: inactive
outcome [6]: inactive
outcome [7]: inactive
outcome [8]: inactive
outcome [9]: inactive
outcome [10]: inactive
outcome [11]: inactive
outcome [12]: inactive
outcome [13]: inactive
outcome [14]: inactive
outcome [15]: inactive
outcome [16]: inactive
outcome [17]: inactive
outcome [18]: inactive
outcome [19]: inactive
outcome [20]: inactive

O=C(O)c1nc(Cl)ccc1Cl
outcome [1]: inactive
outcome [2]: inactive
outcome [3]: inactive
outcome [4]: inactive
outcome [5]: inactive
outcome [6]: inactive
outcome [7]: inactive
outcome [8]: inactive
outcome [9]: inactive
outcome [10]: inactive
outcome [11]: inactive
outcome [12]: inactive
outcome [13]: inactive
outcome [14]: inactive
outcome [15]: inactive
AC50 [16]: 50 µM (active)
outcome [16]: inactive
outcome [17]: inactive
outcome [18]: inactive
outcome [19]: inactive

Cc1cc(Cl)ccc1OCC(=O)O
outcome [1]: inactive
outcome [2]: inactive
outcome [3]: inactive
outcome [4]: inactive
outcome [5]: inactive
outcome [6]: inactive
outcome [7]: inactive
outcome [8]: inactive
outcome [9]: inactive
outcome [10]: inactive
outcome [11]: inactive
outcome [12]: inactive
outcome [13]: inactive
outcome [14]: inactive
outcome [15]: inactive
outcome [16]: inactive
outcome [17]: inactive
outcome [18]: inactive
outcome [19]: inactive

CNC(=S)S
AC50 [1]: 36.7 µM (active)
AC50 [2]: 11.3 µM (active)
outcome [3]: inactive
AC50 [4]: 13.5 µM (active)
AC50 [5]: 26.2 µM (active)
AC50 [6]: 32.9 µM (active)
outcome [7]: inactive
outcome [8]: inactive
outcome [9]: inactive
outcome [10]: inactive
outcome [11]: inactive
outcome [12]: inactive
outcome [13]: inactive
AC50 [14]: 50 µM (active)
outcome [14]: inactive
outcome [15]: inactive
AC50 [16]: 33.2 µM (active)
outcome [16]: inactive
AC50 [17]: 50 µM (active)
outcome [17]: inactive
outcome [18]: inactive
AC50 [19]: 65.9 µM (active)
outcome [19]: inactive

Oc1ccccc1-c1ccccc1
outcome [1]: inactive
outcome [2]: inactive
outcome [3]: inactive
outcome [4]: inactive
outcome [5]: inactive
outcome [6]: inactive
outcome [7]: inactive
outcome [8]: inactive
outcome [9]: inactive
outcome [10]: inactive
outcome [11]: inactive
AC50 [12]: 148 µM (active)
outcome [12]: inactive
outcome [13]: inactive
AC50 [14]: 56.6 µM (active)
outcome [14]: inactive
AC50 [15]: 80.3 µM (active) and 64 µM (active)
AC50 [16]: 40.5 µM (active)
outcome [16]: inactive
AC50 [17]: 88.3 µM (active)
outcome [17]: inactive
outcome [18]: inactive
AC50 [19]: 71.7 µM (active) and 150 µM (active)
